A number with no mark means an inactive call.
Assays:
Assay in all cases: log2 ratio of Biotin-Ahx-Ub-VS probe labelling (fragment/DMSO); higher = less target engagement (more negative = stronger competition), active = hit call of the paper (q ≤ 0.05, log2 ratio ≤ -1)
Conditions in all cases: compound concentration: 200 uM; treatment time: 3 h
ALG13 = molecular target: T1, ALG13 (UniProt Q9NP73)
T1 sequence (whole entry): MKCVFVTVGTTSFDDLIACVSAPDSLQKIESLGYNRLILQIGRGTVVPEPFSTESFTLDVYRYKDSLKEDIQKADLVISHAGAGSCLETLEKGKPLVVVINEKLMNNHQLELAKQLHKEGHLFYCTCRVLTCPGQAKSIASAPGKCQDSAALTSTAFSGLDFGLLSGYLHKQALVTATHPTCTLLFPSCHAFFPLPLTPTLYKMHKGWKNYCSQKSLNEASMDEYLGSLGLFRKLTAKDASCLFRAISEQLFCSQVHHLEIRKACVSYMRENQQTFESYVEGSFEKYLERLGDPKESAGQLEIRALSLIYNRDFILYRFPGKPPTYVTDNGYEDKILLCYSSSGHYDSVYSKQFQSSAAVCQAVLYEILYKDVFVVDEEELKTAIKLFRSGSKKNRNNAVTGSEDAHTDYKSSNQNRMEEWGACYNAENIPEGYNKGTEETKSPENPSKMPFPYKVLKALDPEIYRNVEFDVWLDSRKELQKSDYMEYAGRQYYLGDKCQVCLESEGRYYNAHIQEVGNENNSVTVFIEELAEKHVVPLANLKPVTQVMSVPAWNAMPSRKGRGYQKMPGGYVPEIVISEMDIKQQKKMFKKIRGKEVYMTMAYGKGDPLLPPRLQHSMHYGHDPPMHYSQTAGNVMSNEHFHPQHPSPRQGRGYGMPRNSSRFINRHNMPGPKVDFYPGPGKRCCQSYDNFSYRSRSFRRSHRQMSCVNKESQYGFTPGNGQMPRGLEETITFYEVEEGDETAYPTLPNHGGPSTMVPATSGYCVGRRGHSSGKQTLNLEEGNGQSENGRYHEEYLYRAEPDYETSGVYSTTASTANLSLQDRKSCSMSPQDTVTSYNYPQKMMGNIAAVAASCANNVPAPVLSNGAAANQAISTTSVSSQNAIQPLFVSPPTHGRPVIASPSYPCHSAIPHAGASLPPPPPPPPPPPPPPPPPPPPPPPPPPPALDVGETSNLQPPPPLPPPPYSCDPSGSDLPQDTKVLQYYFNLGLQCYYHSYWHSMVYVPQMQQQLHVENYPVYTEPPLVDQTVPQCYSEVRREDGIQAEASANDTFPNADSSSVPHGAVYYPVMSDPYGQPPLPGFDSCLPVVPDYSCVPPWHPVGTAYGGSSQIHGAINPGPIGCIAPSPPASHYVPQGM
In short: (§1)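 HEK293T lysate (495 µg per sample, in Tris/CHAPS/IGEPAL buffer with protease inhibitors) was exposed in triplicate for 3 h to fragment at 200 µM or to vehicle, then to Biotin-Ahx-Ub-VS at 0.5 µM final for 1 h. Labelled DUBs were enriched on NeutrAvidin, digested with LysC and trypsin, and analysed by diaPASEF LC-MS/MS. Spectronaut label-free quantities were normalised to the global median, and values are average log2 ratios of fragment over vehicle from an unpaired t-test. Only proteins with ≥2 unique peptides were used.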

ATXN3 = ATXN3 (UniProt P54252)
In short: as §1

BAP1 = molecular target: T2, BAP1 (UniProt Q92560)
T2 sequence (whole entry): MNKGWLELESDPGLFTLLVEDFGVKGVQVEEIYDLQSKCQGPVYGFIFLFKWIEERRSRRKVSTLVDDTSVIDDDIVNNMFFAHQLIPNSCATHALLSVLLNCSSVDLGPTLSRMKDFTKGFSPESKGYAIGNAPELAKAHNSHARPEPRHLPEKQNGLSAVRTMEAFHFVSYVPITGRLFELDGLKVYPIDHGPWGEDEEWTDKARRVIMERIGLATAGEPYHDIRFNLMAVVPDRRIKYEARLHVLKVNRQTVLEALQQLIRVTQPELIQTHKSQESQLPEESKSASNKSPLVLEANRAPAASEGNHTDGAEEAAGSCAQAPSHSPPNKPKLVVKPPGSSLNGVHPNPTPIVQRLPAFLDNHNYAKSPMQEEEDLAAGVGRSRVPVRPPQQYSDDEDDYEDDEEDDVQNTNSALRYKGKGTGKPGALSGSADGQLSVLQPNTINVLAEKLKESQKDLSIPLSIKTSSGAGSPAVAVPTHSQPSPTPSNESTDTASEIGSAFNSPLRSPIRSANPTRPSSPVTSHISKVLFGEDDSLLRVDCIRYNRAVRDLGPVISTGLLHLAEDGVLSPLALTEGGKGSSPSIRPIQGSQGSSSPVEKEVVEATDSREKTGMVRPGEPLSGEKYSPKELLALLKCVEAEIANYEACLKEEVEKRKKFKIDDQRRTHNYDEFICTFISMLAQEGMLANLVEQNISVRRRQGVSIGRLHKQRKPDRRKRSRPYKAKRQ
In short: as §1

EIF3F = EIF3F (UniProt O00303)
In short: as §1

EIF3H = EIF3H (UniProt O15372)
In short: as §1

FAM105A = molecular target: T3, FAM105A (UniProt Q9NUU6)
T3 sequence (whole entry): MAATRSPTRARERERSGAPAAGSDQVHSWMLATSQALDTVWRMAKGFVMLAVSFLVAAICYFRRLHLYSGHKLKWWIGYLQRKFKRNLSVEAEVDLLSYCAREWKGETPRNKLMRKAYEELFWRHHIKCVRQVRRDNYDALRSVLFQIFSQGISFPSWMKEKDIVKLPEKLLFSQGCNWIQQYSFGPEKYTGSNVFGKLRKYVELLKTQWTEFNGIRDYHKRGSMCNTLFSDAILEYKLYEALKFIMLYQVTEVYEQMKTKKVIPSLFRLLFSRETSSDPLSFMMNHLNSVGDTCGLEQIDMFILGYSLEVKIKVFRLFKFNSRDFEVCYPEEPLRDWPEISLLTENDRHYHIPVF
In short: as §1

OTUB1 = OTUB1 (UniProt Q96FW1)
In short: as §1

OTUD4 = molecular target: T4, OTUD4 (UniProt Q01804)
T4 sequence (whole entry): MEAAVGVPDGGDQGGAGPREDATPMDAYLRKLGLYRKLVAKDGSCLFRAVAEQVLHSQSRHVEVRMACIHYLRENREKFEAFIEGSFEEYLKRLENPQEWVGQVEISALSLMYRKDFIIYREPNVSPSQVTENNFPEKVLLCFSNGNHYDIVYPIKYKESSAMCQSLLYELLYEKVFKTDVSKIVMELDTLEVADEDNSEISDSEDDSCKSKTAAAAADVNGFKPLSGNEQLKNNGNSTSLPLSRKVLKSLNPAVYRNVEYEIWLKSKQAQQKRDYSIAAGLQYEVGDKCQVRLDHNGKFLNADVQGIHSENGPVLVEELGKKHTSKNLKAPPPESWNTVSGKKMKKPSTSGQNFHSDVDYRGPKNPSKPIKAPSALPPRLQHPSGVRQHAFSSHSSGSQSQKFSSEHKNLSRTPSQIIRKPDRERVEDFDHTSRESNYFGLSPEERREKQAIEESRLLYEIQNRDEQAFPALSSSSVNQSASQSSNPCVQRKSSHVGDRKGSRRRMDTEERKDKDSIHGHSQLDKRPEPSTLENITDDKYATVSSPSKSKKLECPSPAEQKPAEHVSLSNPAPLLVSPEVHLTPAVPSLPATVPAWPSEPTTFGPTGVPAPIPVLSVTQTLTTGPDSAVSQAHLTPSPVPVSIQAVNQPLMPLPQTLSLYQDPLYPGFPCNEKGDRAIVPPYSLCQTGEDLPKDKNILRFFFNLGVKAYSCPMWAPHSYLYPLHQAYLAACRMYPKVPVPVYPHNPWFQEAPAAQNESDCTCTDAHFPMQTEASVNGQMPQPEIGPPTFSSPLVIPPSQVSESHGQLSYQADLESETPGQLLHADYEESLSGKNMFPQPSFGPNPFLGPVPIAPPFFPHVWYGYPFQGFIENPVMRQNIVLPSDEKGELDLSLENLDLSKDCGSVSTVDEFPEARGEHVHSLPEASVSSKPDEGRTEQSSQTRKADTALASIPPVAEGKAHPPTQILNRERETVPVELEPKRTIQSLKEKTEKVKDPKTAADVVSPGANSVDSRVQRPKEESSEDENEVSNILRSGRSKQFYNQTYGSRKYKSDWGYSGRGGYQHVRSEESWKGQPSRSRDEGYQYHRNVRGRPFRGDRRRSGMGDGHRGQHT
In short: as §1

OTUD5 = molecular target: T5, OTUD5 (UniProt Q96G74)
T5 sequence (whole entry): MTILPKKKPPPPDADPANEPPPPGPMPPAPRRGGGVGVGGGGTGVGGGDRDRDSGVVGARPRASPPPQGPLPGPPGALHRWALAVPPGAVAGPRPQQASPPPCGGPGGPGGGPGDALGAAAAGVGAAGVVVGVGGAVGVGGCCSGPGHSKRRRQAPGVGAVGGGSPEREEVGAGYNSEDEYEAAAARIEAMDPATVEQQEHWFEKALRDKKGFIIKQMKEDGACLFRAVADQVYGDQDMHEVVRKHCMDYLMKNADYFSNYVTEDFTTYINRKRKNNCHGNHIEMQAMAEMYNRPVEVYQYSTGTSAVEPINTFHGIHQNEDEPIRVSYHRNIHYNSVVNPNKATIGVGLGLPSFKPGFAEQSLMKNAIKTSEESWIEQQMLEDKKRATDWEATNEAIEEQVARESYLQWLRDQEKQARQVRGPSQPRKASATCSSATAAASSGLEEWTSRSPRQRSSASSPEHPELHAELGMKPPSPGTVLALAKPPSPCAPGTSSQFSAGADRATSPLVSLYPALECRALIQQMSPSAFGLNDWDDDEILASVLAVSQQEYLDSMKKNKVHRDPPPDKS
In short: as §1

EIF3F, sequence (O00303 whole entry): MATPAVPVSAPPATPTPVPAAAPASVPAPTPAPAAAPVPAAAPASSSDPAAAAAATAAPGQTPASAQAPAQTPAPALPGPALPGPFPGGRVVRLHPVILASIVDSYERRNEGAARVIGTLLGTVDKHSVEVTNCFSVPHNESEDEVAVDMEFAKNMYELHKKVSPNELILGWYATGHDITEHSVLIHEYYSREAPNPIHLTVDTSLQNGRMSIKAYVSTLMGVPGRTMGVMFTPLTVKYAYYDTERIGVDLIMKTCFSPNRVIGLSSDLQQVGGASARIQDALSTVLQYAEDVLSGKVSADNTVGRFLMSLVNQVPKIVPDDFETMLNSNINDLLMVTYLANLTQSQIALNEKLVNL
ATXN3, sequence (P54252 whole entry): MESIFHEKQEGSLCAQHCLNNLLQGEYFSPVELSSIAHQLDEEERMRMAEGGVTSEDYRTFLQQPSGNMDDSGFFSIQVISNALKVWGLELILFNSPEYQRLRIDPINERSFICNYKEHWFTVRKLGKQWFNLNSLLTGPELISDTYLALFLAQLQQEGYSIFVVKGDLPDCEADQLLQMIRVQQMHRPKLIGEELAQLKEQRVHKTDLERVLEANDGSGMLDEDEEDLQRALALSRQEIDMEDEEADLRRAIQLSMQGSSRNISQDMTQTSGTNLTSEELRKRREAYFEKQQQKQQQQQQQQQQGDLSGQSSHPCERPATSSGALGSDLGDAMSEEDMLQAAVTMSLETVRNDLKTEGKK
OTUB1, sequence (Q96FW1 whole entry): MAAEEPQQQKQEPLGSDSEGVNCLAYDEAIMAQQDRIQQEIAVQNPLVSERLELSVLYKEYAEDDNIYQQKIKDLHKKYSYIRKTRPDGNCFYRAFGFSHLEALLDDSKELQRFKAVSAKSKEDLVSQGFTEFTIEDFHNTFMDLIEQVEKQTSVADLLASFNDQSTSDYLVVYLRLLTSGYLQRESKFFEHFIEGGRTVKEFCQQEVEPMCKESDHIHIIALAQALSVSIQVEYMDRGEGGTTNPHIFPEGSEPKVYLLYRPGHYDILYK
EIF3H, sequence (O15372 whole entry): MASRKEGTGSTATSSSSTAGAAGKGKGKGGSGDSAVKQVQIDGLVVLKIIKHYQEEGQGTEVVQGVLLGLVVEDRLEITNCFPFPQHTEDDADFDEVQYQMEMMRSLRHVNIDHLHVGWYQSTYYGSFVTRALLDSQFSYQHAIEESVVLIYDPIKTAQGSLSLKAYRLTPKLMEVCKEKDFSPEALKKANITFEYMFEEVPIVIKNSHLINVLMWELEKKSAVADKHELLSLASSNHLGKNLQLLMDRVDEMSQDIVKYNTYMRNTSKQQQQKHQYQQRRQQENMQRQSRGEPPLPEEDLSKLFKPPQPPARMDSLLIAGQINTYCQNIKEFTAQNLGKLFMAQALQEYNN

CC(NC(=O)CCl)c1cnn(C2CC2)c1 (centres undefined)
log2 ratio of Biotin-Ahx-Ub-VS probe labelling (ALG13): 0.171 | log2 ratio of Biotin-Ahx-Ub-VS probe labelling (ATXN3): -0.145 | log2 ratio of Biotin-Ahx-Ub-VS probe labelling (BAP1): -2.22 (active) | log2 ratio of Biotin-Ahx-Ub-VS probe labelling (EIF3F): -0.625 | log2 ratio of Biotin-Ahx-Ub-VS probe labelling (EIF3H): 0.172 | log2 ratio of Biotin-Ahx-Ub-VS probe labelling (FAM105A): -0.0989 | log2 ratio of Biotin-Ahx-Ub-VS probe labelling (OTUB1): -0.137 | log2 ratio of Biotin-Ahx-Ub-VS probe labelling (OTUD4): -0.268 | log2 ratio of Biotin-Ahx-Ub-VS probe labelling (OTUD5): -0.626

— the supplement of paper PMC11732987, “Enantioselective OTUD7B fragment discovery through chemoproteomics screening and high-throughput optimisation” (Communications Chemistry, 2025)
